Measured values reported in the OligoGym collection.

Key:
Assay in all cases: pooled miR-30 sensor sort-seq; sequence = guide strand
Conditions in all cases: shRNA
ABHD8 = target: ABHD8
ACTL6A = target: ACTL6A
ADAD1 = target: ADAD1
ADAP1 = target: ADAP1
ADAM19 = target: ADAM19
ADAM18 = target: ADAM18
ADCYAP1 = target: ADCYAP1
ADRB1 = target: ADRB1
AHCY = target: AHCY
AK1 = target: AK1
AKR1A1 = target: AKR1A1
AIG1 = target: AIG1
AKR1C4 = target: AKR1C4
ALG3 = target: ALG3
ALG10B = target: ALG10B
ALOX12B = target: ALOX12B
ALDH9A1 = target: ALDH9A1
Further: reference of the scale not given here.

TTCGCTTCTTGGCATAGCGCTT
sensor-assay potency score (higher = more potent) (ABHD8): -0.977

TACAAAGGTGTAGCCATCGCTG
sensor-assay potency score (higher = more potent) (ABHD8): -0.814

TTGCTTGGAAATCCACATCTGT
sensor-assay potency score (higher = more potent) (ACTL6A): -0.451

TACACTGCCATAGAGACCTGGT
sensor-assay potency score (higher = more potent) (ACTL6A): -0.00757

TCAACTTACATTTAGCTTCTTG
sensor-assay potency score (higher = more potent) (ADAD1): -0.0304

AAACAGAAACTTGCGGTCGGGC
sensor-assay potency score (higher = more potent) (ADAP1): -0.903

TTTCCGTGAACAATCTCCCAAA
sensor-assay potency score (higher = more potent) (ADAM19): -0.808

TTTGACTTAATCTTCCGTGGAA
sensor-assay potency score (higher = more potent) (ADAM18): 0.749

TTATATGCTCAAATCTTGCTGA
sensor-assay potency score (higher = more potent) (ADAM18): -0.162

TTGACTAAGTAAAACATTGGAA
sensor-assay potency score (higher = more potent) (ADAD1): -0.221

TTAGTTGATTAAATCTTTCTTT
sensor-assay potency score (higher = more potent) (ADAD1): 0.397

TAGATGAAGATGTTACGGGTGC
sensor-assay potency score (higher = more potent) (ADAP1): -0.0419

TATAACAGTCAATTTGAACTGG
sensor-assay potency score (higher = more potent) (ADAM18): 0.382

TTATACTCTGCATTCTCTCTGT
sensor-assay potency score (higher = more potent) (ADAM18): 0.461

TCATTTGACTTAATCTTCCGTG
sensor-assay potency score (higher = more potent) (ADAM18): 0.722

TATGACTGTAATTTACTGCTAA
sensor-assay potency score (higher = more potent) (ADAM18): 0.177

TATTCCTTCAGAACCTTCGTGG
sensor-assay potency score (higher = more potent) (ADAM18): 0.508

TTGCTGTAACAACAGCATGAGT
sensor-assay potency score (higher = more potent) (ADAD1): -1.53

TCTTTGAAGTACATGAGCCTGC
sensor-assay potency score (higher = more potent) (ADAP1): 0.0128

TCCGTGAAGATCCCGTCCGAGT
sensor-assay potency score (higher = more potent) (ADCYAP1): -1.83

TGAAATACTTCAGAGCACCCTC
sensor-assay potency score (higher = more potent) (ADAP1): -0.32

ATTTCTGTTGAAATACTTCAGA
sensor-assay potency score (higher = more potent) (ADAP1): -1.12

TTCTGTCAGCACAAACTTCCGG
sensor-assay potency score (higher = more potent) (ADAP1): -0.508

TCGTTCTGTCAGCACAAACTTC
sensor-assay potency score (higher = more potent) (ADAP1): -1.49

TTTAGGACAGTAAACAGTCAGA
sensor-assay potency score (higher = more potent) (ADAD1): -1

TAAGAAGAGACCTTCTTGCTGT
sensor-assay potency score (higher = more potent) (ADAD1): 0.614

TAGTTATCGTCTTTGTCGCTGG
sensor-assay potency score (higher = more potent) (ADAD1): -0.46

TTCCGGTAGCGGCTGTAGCTGT
sensor-assay potency score (higher = more potent) (ADCYAP1): -1.35

TACGCCTCTTCCTCTGGCCTGA
sensor-assay potency score (higher = more potent) (ADCYAP1): -1.02

TAGGGCTCCTGCTTCTCCGGGT
sensor-assay potency score (higher = more potent) (ADAP1): 0.35

TTATTCTATTAACACCATCTTT
sensor-assay potency score (higher = more potent) (ADAD1): -0.934

TTCATTATATGTATAAACCAAA
sensor-assay potency score (higher = more potent) (ADAM18): -1.38

TTCTGTTGAAATACTTCAGAGC
sensor-assay potency score (higher = more potent) (ADAP1): -0.664

TTGATGTACAACATGGTCCAGA
sensor-assay potency score (higher = more potent) (ADAM18): -0.506

TAACAGTCAATTTGAACTGGGT
sensor-assay potency score (higher = more potent) (ADAM18): 0.214

TTGAACTGGGTAAACATAGTGT
sensor-assay potency score (higher = more potent) (ADAM18): -0.273

TAAACCGACTTAACATTGCAGC
sensor-assay potency score (higher = more potent) (ADAD1): -0.535

TTCACCTTGCTGACCTGGGGGA
sensor-assay potency score (higher = more potent) (ADAP1): -0.267

TATAGCTACAACCTCATGTTGT
sensor-assay potency score (higher = more potent) (ADAD1): 0.156

TCTGTCAGCACAAACTTCCGGC
sensor-assay potency score (higher = more potent) (ADAP1): 0.0597

TAAACTAATATGAGGTCTGTTG
sensor-assay potency score (higher = more potent) (ADAD1): -1.14

TTTTCCGTGAACAATCTCCCAA
sensor-assay potency score (higher = more potent) (ADAM19): -0.446

TATGTGGCTGAACACAAGCTAA
sensor-assay potency score (higher = more potent) (ADAM18): -1.54

TTGAAGTACATGAGCCTGCGGT
sensor-assay potency score (higher = more potent) (ADAP1): -0.124

TTGATTTTTCCATCATAGCAGG
sensor-assay potency score (higher = more potent) (ADAD1): -0.926

TCCACTGCTGAGACAGCGGCTC
sensor-assay potency score (higher = more potent) (ADRB1): -1.08

TCGTCGTCGTCGTCCGAGGCGG
sensor-assay potency score (higher = more potent) (ADRB1): -1.56

TCTTTTAACATTATAGGCCAAA
sensor-assay potency score (higher = more potent) (AHCY): -1.21

TTGTCAAACTTGCTCTTGGTGA
sensor-assay potency score (higher = more potent) (AHCY): -0.625

TGCACGATCTTCTCACACTGGG
sensor-assay potency score (higher = more potent) (AK1): -0.837

TTAGCTGCTTCATCTCTTCTGG
sensor-assay potency score (higher = more potent) (AKR1A1): -0.107

TCGCTCAAACTCTTCTCCTTGC
sensor-assay potency score (higher = more potent) (AK1): -0.418

TAAAGGTGAAGTCAAACACCTT
sensor-assay potency score (higher = more potent) (AKR1A1): -1.29

TTGGAAACAACTGTATTCTATG
sensor-assay potency score (higher = more potent) (AIG1): -0.738

TTGACTTTGGCCACCATGGCAT
sensor-assay potency score (higher = more potent) (AK1): -0.482

TTGTCGTCCACACGCCCGCTGG
sensor-assay potency score (higher = more potent) (AK1): -1.2

ATGATTTCCGACAGCTTCTTGC
sensor-assay potency score (higher = more potent) (AK1): -1.06

TTGGATGTCACAAACAGCTCCT
sensor-assay potency score (higher = more potent) (AKR1A1): 0.145

TGCGTCCACATACAGCAGCAGT
sensor-assay potency score (higher = more potent) (AK1): -1.67

TGTAATAGGTCTCCAGCCGCTT
sensor-assay potency score (higher = more potent) (AK1): -0.437

TTTGGAAGTATTGACTTTGGCC
sensor-assay potency score (higher = more potent) (AK1): -0.356

AATTCTTTAACACACAGTGAGG
sensor-assay potency score (higher = more potent) (AIG1): -1.45

TCCAACACTGTCTCCAGTGGAA
sensor-assay potency score (higher = more potent) (AK1): -1.08

TTCTCCTTGCTGCACCTCCCGC
sensor-assay potency score (higher = more potent) (AK1): -1.57

TTTGATGGTCTCCTCATTGTCG
sensor-assay potency score (higher = more potent) (AK1): -0.362

TTGATGTTCTGAAGGATTCGAG
sensor-assay potency score (higher = more potent) (AKR1A1): -0.236

TAGTGGGTGGAGTCGTAGCATA
sensor-assay potency score (higher = more potent) (AKR1A1): -1.36

TACCTGACCAGGCTCACTCTTC
sensor-assay potency score (higher = more potent) (AKR1A1): -0.753

TAATAGGTCTCCAGCCGCTTTT
sensor-assay potency score (higher = more potent) (AK1): -1.38

TGTCACAAACAGCTCCTCCCGA
sensor-assay potency score (higher = more potent) (AKR1A1): -0.337

TTCGGGTATATCATCTCTCTGT
sensor-assay potency score (higher = more potent) (AIG1): -0.249

TACAGCAGCAGTGTGGGCTGTC
sensor-assay potency score (higher = more potent) (AK1): 0.332

ATTGTCGTCCACACGCCCGCTG
sensor-assay potency score (higher = more potent) (AK1): -0.347

TAGCCATCAATCAGGAAGCCTT
sensor-assay potency score (higher = more potent) (AK1): -0.92

TCATTGTCGTCCACACGCCCGC
sensor-assay potency score (higher = more potent) (AK1): -0.841

TAAGGGCATACTTAACAGCTGC
sensor-assay potency score (higher = more potent) (AKR1A1): -0.729

TGTCTCCAGTGGAACCAGCTGC
sensor-assay potency score (higher = more potent) (AK1): -0.761

TCCACATACAGCAGCAGTGTGG
sensor-assay potency score (higher = more potent) (AK1): -1.37

TAGAGCAGTAAGACAGCAGGAT
sensor-assay potency score (higher = more potent) (AIG1): 0.285

TTTCCGACAGCTTCTTGCCCCT
sensor-assay potency score (higher = more potent) (AK1): -0.367

TTAAGATGGTTGTAGACCCAAA
sensor-assay potency score (higher = more potent) (AIG1): -0.997

TTGATGGTCTCCTCATTGTCGT
sensor-assay potency score (higher = more potent) (AK1): -0.675

TACTTCTGCACGATCTTCTCAC
sensor-assay potency score (higher = more potent) (AK1): 0.346

TGATGGTCTCCTCATTGTCGTC
sensor-assay potency score (higher = more potent) (AK1): -1.72

TTAACAGCTGCTTTTACCTGAC
sensor-assay potency score (higher = more potent) (AKR1A1): -0.112

TTGTAATAGGTCTCCAGCCGCT
sensor-assay potency score (higher = more potent) (AK1): -0.883

TTGACCTTGCGCACAATGCCAC
sensor-assay potency score (higher = more potent) (AK1): -0.47

TTGTTTGTGTTTCTTTGCTAAG
sensor-assay potency score (higher = more potent) (AKR1C4): -1.47

TATAGTCCCATCAGCATTCTTG
sensor-assay potency score (higher = more potent) (AKR1A1): -0.715

TAGAACTGGTAGTGGAGGGAGC
sensor-assay potency score (higher = more potent) (ALG3): -0.534

TTTTGTGCAATGACATTCCCTG
sensor-assay potency score (higher = more potent) (ALG10B): 0.314

TTGATGACGCCTTCTACCTCGG
sensor-assay potency score (higher = more potent) (ALG3): -0.378

TATGTGTTCCAGGAGAGCTCGA
sensor-assay potency score (higher = more potent) (ALG3): -0.768

AATGCTGTTGATCTGGACGGTG
sensor-assay potency score (higher = more potent) (ALOX12B): -0.387

TAGCCATTCCACTCAGGCCGGT
sensor-assay potency score (higher = more potent) (ALOX12B): -1.01

ATAGATCAAGAAGACAAGCAGC
sensor-assay potency score (higher = more potent) (ALG3): -0.15

TAATAGGTGATGATCTCCGTCA
sensor-assay potency score (higher = more potent) (ALOX12B): -0.427

TTCTCTTATACTGAACGCCAAA
sensor-assay potency score (higher = more potent) (ALDH9A1): -1.4

TCATTGAGGAGAACGGCCCGGC
sensor-assay potency score (higher = more potent) (ALOX12B): 0.146

TGTAGAACTCCGCATAGCGTAC
sensor-assay potency score (higher = more potent) (ALOX12B): -1.11

TCGCCAGTGGTAGAAGTCCTGC
sensor-assay potency score (higher = more potent) (ALOX12B): -1.5

TATTTCAGAATTGCATATCTTT
sensor-assay potency score (higher = more potent) (ALG10B): -0.42

ATAGTCATAGGTACCATTGATG
sensor-assay potency score (higher = more potent) (ALG3): -0.727

TTGCATAGCAACTCAGTTCACA
sensor-assay potency score (higher = more potent) (ALG10B): -0.443

TTATCCTAGTCTCTTTTCCTGT
sensor-assay potency score (higher = more potent) (ALDH9A1): -0.816

TTGCCAGGGAAAATTTTCCTAA
sensor-assay potency score (higher = more potent) (ALOX12B): -0.741

TTAAAGTTGATGAGAATTGGGA
sensor-assay potency score (higher = more potent) (ALOX12B): -0.16

TTTCTGAGGAACTATAACAATG
sensor-assay potency score (higher = more potent) (ALG10B): -1.85

TGGGTCATTGAAGAGCCGCAGC
sensor-assay potency score (higher = more potent) (ALG3): -1.28

ACTATAACAATGAACAAGCATA
sensor-assay potency score (higher = more potent) (ALG10B): -1.35

TGAGGGTAGACTCAGGTCCTGA
sensor-assay potency score (higher = more potent) (ALG3): -1.65

TAGGTACCATTGATGACGCCTT
sensor-assay potency score (higher = more potent) (ALG3): -0.738

TACTTCTCCAGTGCATTCCACA
sensor-assay potency score (higher = more potent) (ALOX12B): -0.953

TCTGCTGTTGTCTTTCCTGTGG
sensor-assay potency score (higher = more potent) (ALOX12B): -0.381

TTCATGACTACTCCGATCGCCA
sensor-assay potency score (higher = more potent) (ALG10B): -0.64

TTGCAGTCCAACAGGCCGCGGA
sensor-assay potency score (higher = more potent) (ALOX12B): -0.697

TAATTTTGCTAGGAGACAGGAG
sensor-assay potency score (higher = more potent) (ALG10B): -0.56

TTGGCTAGCAGCCAGTCCCACT
sensor-assay potency score (higher = more potent) (ALOX12B): -1.48

TTCTCTAGAAGTATGTTACTGG
sensor-assay potency score (higher = more potent) (ALDH9A1): -0.159

TATAGTCATAGGTACCATTGAT
sensor-assay potency score (higher = more potent) (ALG3): -0.777
